According to ChEMBL document CHEMBL3988442, “University of Dundee, Small-Polar-MMV Screening Library” (2021):

Each compound was assayed against T1, Proteasome subunit beta (Trypanosoma cruzi) (UniProt O96673) (assay: Trypanosoma cruzi proteasome chymotrypsin-like activity (TcProtChymo) assay.). Settings: 9.37 µM.
T1 sequence (whole entry): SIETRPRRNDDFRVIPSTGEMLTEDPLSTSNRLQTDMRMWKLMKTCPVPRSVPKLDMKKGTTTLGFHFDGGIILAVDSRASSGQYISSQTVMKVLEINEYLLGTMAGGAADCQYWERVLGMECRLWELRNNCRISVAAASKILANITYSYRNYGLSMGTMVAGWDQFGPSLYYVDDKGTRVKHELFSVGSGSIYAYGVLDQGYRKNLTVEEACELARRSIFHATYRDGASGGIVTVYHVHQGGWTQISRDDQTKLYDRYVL
Format: functional
Design: scale not given: in the data most compounds retested in dose-response had high values
Compound CCCS(=O)(=O)c1ncc(CN2CCC(CO)CC2)n1CC1CCCO1 (centres undefined) has a Percent Effect of 4.74%.
Compound CS(=O)(=O)NC1CCN(C(=O)NCCc2ccccc2F)CC1 has a Percent Effect of 12%.
Cn1ccc(CN2CCC(CCc3ccc(O)cc3)CC2)cc1=O was tested, and the Percent Effect was 1.89%.
Cc1cc(N2CCN(CCO)CC2)nc(-c2ccncc2)n1 was tested, and the Percent Effect was 21.6%.
Compound COc1c(CNC2CCN(C(C)(C)C)CC2)c(C(C)C)nn1C has a Percent Effect of 4.65%.
For O=C1[C@@H]2CCN(Cc3ccncc3)C[C@@H]2OCCN1c1ccccc1, the Percent Effect was 15.6%.
Compound CC(C)c1cc(NC(=O)c2ccc(NC3CC3)nc2)[nH]n1 has a Percent Effect of 11.5%.
In the case of CN(C)C(=O)N1C[C@@H]2CC[C@H](C1)N(Cc1ccc3nsnc3c1)C2, the Percent Effect is reported as 13.2%.
In the case of Cc1csc(N2CCCN(Cc3noc(C)n3)CC2)n1, the Percent Effect is reported as 15.9%.
For CC(C)c1nccn1C1CCCN(C(=O)c2ccc3c(c2)OCO3)C1 (centres undefined), the Percent Effect was 3.96%.
For Cc1nc(C)n(C2CCCN(C(=O)c3cc(C(N)=O)cs3)C2)n1 (centres undefined), the Percent Effect was 8.92%.
CCN1CC(C(=O)NCc2ccccc2-n2cccn2)CC1=O (centres undefined) gave a Percent Effect of 15%.
Cc1cnn(C2CN(CC(O)c3ccc(F)cc3)C2)c1 (centres undefined) showed a Percent Effect of 3.31%.
Work on CC(C)CN1CCN(Cc2nc3ccccc3[nH]2)[C@H]2CS(=O)(=O)C[C@H]21 yielded a Percent Effect of 5.41%.
With OCCC1CN(C2CCC2)CCN1C1CCCC1 (centres undefined) the Percent Effect was 2.28%.
Cc1cc(C)c2nc(CN3CC[C@@H](O)C3)cc(O)c2c1 gave a Percent Effect of 11.9%.
Work on c1ccc(CN2CCN(Cc3cscn3)CC2)cc1 yielded a Percent Effect of 7.2%.
In the case of O=C(CSc1nncs1)N1CCN(Cc2ccc(Cl)s2)CC1, the Percent Effect is reported as 18.1%.
CC1CN(C(=O)CN(Cc2ccco2)C2CC2)CCO1 (centres undefined) gave a Percent Effect of 0.242%.
With C=Cc1ccc(C(=O)N2CCCC(Nc3ccc(OC)cc3)C2)cc1 (centres undefined) the Percent Effect was 3.28%.
COCc1ncn2c1CN(C(=O)C1CC=CC1)CC2 showed a Percent Effect of 3.69%.
For c1ccc(Cn2ccnc2CN2CCOC(Cn3cccn3)C2)cc1 (centres undefined), the Percent Effect was 4.12%.
With CC(C)c1csc(C2CCCN(C(=O)c3ccc(=O)n(C)n3)C2)n1 (centres undefined) the Percent Effect was 7.3%.
Compound Cc1csc(C2CCCCN2C(=O)CN(C)C2CC2)n1 (centres undefined) has a Percent Effect of 8.75%.
For CC(C)NC(=O)N1CCN(CC2CC2)CC2(CC(=O)N(C)C2)C1 (centres undefined), the Percent Effect was 7.02%.
Cc1ccc(C(=O)N2CC[C@@H]3[C@H]2CCC(=O)N3c2ccccc2)o1 showed a Percent Effect of -2.03%.
Cn1cc(CN2CCCN(C(=O)c3ccc4c(c3)COC4)CC2)cn1 was tested, and the Percent Effect was 12.6%.
For O=C(c1cncc(N2CCC3(CCNCC3)CC2)n1)N1CCCC1, the Percent Effect was 23.7%.
Cn1ncc2c(=O)[nH]c(CN3CCC(Cc4ccccc4)CC3)nc21 gave a Percent Effect of 7.7%.
With O=C(NCc1cnc2n1CCN(Cc1ccsc1)CC2)C1CCC1 the Percent Effect was 5.24%.
For CC(=O)c1cn(CCC(=O)N[C@H](C(=O)O)C(C)C)c2ccccc12, the Percent Effect was 11.7%.
Cc1nn(C)c(C)c1C1CCCN1C(=O)CCCn1cccn1 (centres undefined) gave a Percent Effect of -2.45%.
Work on COc1nc2c(cc1C(=O)N1C[C@H](N)C[C@H]1C(=O)NC(C)C)CCC2 yielded a Percent Effect of 16.3%.
Compound OC1CCN(Cc2c(C3CCCNC3)[nH]c3ncccc23)CC1 (centres undefined) has a Percent Effect of 8.42%.
Compound CCN1CC2(CC1=O)CN(Cc1ccco1)CCN(C(=O)N(C)C)C2 (centres undefined) has a Percent Effect of 6.59%.
Work on Cc1ccc(C(CNCc2ccncc2)N2CCOCC2)s1 (centres undefined) yielded a Percent Effect of 17.8%.
For CCOc1ncccc1C(=O)N1CCCCC1c1nccs1 (centres undefined), the Percent Effect was -2.7%.
Cn1cc(CN2CC[C@@H]3[C@@H](CCC(=O)N3CCc3c[nH]cn3)C2)cn1 showed a Percent Effect of 5.05%.
Work on O=C(c1cscn1)N1CCC[C@]2(C[C@H](OCC3CC3)CO2)C1 yielded a Percent Effect of 3.08%.
